The target of assay [1] is Maternal embryonic leucine zipper kinase (Homo sapiens) (UniProt Q14680). The settings on record: at 10 µM.
Assay [2] addresses T1, Dual specificity mitogen-activated protein kinase kinase 6 (Homo sapiens) (UniProt P52564).
T1 sequence (whole entry): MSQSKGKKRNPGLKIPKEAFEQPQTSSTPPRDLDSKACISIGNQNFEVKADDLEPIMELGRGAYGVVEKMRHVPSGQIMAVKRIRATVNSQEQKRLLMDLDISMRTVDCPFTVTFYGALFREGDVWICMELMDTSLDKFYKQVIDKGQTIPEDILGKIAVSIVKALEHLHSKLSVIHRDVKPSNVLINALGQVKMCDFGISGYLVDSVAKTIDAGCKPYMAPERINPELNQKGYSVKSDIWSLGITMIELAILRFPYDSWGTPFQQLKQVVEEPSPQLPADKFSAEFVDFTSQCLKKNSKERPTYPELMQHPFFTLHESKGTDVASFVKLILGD
The following applies: at 1 µM.

The target in assay [3] is T2, Dual specificity mitogen-activated protein kinase kinase 7 (Homo sapiens) (UniProt O14733).
T2 sequence (whole entry): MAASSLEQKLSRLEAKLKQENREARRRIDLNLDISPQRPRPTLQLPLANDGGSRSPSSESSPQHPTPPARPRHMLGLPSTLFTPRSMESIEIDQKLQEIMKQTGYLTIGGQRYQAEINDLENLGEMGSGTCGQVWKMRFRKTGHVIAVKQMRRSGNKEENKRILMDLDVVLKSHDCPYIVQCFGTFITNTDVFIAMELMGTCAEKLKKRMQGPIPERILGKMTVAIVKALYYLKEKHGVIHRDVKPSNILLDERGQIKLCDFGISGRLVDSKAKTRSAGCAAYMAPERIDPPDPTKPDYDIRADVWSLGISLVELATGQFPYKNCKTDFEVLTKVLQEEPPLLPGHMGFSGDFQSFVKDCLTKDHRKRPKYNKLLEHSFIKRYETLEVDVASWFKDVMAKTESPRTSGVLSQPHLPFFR
The following applies: at 10 µM.

Assay [4] has as its target MAP kinase-activated protein kinase 3 (Homo sapiens) (UniProt Q16644). The following applies: at 10 µM.
Assay [5] has as its target Maternal embryonic leucine zipper kinase (Homo sapiens) (UniProt Q14680). The settings on record: at 1 µM.
Assay [6] concerns the target Misshapen-like kinase 1 (Homo sapiens) (UniProt Q8N4C8). The following applies: at 1 µM.
Assay [7] shares this target. The settings on record: at 10 µM.
Assay [8] deals with T1, Dual specificity mitogen-activated protein kinase kinase 6 (Homo sapiens). The settings on record: at 10 µM.
Assay [9] has as its target T2, Dual specificity mitogen-activated protein kinase kinase 7 (Homo sapiens). The following applies: at 1 µM.
Assay [10] has as its target Myosin light chain kinase, smooth muscle (Homo sapiens) (UniProt Q15746). The settings on record: at 1 µM.
Assay [11] shares this target. The settings on record: at 10 µM.
In assay [12] the target is Mitogen-activated protein kinase kinase kinase 9 (Homo sapiens) (UniProt P80192). The settings on record: at 1 µM.
The target is the same in assay [13]. The following applies: at 10 µM.
Assay [14] concerns the target Serine/threonine-protein kinase MARK1 (Homo sapiens) (UniProt Q9P0L2). The settings on record: at 1 µM.
For assay [15], the target named is Dual specificity mitogen-activated protein kinase kinase 1 (Homo sapiens) (UniProt Q02750). The following applies: at 1 µM.
For assay [16] the target is unchanged. The following applies: at 10 µM.
Assay [17] addresses Serine/threonine-protein kinase MRCK alpha (Homo sapiens) (UniProt Q5VT25). The following applies: at 10 µM.
The target in assay [18] is Serine/threonine-protein kinase MARK1 (Homo sapiens) (UniProt Q9P0L2). The following applies: at 10 µM.
Assay [19] has as its target Serine/threonine-protein kinase MRCK alpha (Homo sapiens) (UniProt Q5VT25). The following applies: at 1 µM.

The record followed here is ChEMBL document CHEMBL2218924, “A broad activity screen in support of a chemogenomic map for kinase signalling research and drug discovery” (Biochem J, 2013).

Serine/threonine-protein kinase MRCK alpha (Homo sapiens), sequence (Q5VT25 whole entry): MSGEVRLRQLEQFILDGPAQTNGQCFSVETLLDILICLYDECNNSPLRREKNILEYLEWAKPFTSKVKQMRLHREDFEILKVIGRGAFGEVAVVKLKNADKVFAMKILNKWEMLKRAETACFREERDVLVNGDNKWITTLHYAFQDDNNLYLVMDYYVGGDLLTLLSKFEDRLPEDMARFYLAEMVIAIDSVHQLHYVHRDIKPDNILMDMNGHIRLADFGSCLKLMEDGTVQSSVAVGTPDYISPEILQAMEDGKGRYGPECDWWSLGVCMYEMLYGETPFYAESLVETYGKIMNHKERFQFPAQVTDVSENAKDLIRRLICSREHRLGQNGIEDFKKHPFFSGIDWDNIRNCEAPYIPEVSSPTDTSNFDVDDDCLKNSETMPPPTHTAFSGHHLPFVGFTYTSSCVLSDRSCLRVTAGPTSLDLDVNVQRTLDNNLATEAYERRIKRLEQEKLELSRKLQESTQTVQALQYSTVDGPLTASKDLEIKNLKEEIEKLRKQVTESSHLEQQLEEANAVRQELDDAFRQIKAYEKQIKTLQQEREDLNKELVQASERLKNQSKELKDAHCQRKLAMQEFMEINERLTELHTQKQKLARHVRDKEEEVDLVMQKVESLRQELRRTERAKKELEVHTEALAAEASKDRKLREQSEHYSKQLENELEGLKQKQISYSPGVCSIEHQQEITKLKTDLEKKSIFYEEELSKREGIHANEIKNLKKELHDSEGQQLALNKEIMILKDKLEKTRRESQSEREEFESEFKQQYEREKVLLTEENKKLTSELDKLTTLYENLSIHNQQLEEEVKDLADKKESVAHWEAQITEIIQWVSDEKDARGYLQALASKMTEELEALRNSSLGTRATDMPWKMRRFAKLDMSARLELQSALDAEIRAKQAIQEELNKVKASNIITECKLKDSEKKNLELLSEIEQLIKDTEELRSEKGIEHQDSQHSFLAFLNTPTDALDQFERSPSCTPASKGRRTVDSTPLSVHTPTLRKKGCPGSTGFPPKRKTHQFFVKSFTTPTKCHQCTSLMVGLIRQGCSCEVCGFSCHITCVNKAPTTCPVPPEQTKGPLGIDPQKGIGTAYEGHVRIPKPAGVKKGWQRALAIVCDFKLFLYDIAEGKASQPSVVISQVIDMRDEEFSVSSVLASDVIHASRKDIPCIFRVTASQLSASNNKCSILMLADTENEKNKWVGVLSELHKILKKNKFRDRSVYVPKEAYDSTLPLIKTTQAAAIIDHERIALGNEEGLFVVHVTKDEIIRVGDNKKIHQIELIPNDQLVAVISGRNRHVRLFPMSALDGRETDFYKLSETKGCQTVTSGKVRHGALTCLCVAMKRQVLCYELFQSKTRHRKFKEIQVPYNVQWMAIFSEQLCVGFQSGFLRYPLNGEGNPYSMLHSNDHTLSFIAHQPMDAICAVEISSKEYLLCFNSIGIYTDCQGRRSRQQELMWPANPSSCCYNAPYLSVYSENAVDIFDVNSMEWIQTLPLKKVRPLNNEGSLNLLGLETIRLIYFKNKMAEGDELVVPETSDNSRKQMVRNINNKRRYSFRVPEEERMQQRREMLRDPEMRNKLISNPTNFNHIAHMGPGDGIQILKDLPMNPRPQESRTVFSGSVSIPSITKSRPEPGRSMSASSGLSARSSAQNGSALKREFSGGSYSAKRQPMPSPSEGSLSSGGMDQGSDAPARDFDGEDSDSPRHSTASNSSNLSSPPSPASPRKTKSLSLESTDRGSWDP
Dual specificity mitogen-activated protein kinase kinase 1 (Homo sapiens), sequence (Q02750 whole entry): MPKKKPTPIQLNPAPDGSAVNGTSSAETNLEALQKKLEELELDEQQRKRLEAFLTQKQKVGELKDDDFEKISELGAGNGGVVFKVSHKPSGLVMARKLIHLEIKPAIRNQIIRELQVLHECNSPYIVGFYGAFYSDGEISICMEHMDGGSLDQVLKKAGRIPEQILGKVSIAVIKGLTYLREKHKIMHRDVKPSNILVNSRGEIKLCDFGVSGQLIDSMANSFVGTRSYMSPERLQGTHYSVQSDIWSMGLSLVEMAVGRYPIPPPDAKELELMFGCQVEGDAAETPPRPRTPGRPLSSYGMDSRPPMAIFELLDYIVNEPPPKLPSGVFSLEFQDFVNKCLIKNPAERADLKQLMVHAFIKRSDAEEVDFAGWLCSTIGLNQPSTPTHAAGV
Serine/threonine-protein kinase MARK1 (Homo sapiens), sequence (Q9P0L2 whole entry, looked up): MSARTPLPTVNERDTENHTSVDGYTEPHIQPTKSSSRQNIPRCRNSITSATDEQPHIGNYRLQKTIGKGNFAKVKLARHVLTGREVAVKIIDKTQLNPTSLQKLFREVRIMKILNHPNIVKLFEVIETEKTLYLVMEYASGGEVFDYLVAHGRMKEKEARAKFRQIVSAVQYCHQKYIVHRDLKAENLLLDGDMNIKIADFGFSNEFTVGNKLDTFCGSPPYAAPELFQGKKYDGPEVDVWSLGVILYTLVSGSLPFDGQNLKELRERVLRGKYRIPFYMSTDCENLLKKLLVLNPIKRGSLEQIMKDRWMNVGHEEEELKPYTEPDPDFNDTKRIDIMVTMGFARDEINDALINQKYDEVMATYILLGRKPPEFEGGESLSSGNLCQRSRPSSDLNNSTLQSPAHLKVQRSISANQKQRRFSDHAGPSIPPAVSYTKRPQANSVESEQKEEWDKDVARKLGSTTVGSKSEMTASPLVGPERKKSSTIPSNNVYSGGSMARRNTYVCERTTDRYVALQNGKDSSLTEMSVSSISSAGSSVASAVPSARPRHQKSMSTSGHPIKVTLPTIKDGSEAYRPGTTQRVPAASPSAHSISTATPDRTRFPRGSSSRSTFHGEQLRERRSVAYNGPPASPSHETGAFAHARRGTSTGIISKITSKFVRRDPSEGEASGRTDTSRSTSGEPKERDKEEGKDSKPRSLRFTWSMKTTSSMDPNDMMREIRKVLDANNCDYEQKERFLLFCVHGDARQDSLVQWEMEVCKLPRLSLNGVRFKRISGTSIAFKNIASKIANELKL
Myosin light chain kinase, smooth muscle (Homo sapiens), sequence (Q15746 whole entry): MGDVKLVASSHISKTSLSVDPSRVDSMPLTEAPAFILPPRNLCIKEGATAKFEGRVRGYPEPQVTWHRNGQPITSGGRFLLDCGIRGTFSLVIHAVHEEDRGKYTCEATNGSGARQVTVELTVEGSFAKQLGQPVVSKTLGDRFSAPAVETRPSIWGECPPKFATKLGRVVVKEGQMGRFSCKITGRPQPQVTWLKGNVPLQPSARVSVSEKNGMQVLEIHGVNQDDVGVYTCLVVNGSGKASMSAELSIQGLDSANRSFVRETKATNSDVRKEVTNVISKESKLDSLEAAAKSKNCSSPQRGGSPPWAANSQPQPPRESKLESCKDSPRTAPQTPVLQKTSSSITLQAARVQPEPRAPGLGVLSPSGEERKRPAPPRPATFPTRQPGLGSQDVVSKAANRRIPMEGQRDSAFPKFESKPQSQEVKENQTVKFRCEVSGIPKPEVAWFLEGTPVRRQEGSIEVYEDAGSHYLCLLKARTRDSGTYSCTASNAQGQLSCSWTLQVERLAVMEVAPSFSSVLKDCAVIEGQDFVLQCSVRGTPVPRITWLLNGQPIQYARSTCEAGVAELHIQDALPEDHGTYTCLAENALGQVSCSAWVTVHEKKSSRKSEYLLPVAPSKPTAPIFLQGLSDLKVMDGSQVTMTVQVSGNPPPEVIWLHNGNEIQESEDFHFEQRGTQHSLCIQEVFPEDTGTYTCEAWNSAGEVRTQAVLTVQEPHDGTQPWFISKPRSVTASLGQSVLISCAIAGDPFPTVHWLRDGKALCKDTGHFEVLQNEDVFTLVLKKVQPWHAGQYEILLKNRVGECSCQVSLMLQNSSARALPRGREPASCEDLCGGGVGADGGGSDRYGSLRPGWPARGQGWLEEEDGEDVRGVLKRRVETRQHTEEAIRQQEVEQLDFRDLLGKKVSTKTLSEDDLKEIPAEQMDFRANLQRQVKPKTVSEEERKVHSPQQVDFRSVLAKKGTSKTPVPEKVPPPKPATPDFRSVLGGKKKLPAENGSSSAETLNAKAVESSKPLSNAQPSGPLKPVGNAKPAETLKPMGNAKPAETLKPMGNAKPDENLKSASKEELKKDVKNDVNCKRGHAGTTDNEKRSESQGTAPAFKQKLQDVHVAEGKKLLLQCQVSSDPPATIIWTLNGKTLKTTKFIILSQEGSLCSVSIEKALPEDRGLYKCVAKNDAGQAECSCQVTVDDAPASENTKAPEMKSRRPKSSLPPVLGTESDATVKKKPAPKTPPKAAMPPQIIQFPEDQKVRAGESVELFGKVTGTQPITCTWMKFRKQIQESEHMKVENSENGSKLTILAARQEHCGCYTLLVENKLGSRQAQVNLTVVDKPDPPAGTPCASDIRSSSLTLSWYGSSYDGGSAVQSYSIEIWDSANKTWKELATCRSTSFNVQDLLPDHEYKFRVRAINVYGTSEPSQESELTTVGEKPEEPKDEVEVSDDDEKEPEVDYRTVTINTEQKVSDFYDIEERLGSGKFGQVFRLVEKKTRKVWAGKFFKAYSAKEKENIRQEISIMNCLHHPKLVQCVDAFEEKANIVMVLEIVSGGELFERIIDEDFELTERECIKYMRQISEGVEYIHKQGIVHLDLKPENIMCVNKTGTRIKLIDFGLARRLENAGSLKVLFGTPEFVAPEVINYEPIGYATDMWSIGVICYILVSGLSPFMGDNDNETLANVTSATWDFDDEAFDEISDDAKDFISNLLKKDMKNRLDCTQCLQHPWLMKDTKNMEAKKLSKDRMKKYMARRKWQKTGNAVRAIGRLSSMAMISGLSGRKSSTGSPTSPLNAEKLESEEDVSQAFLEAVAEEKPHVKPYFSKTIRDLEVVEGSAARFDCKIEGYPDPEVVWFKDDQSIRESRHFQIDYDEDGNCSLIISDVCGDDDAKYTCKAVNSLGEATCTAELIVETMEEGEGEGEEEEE

For `O=c1cc(N2CCOCC2)oc2c(-c3ccccc3)cccc12`, the results for the residual activity in [1], in assay [2] and in assay [3] were 72%, 72% and 76%, respectively.
As for `N#C/C(=C1/Nc2ccccc2S1)c1ccnc(NCCc2cccnc2)n1`, the residual activity in [4] was 68%; in [5] it was 74%; in assay [1], 50%; in [6] it was 96%; in assay [7], 72%; in [2], 84%. In addition, the residual activity in [8] was determined as 39%; in [9] it was 67%; in assay [3], 42%; in assay [10], 96%; in assay [11] it was 73%; in assay [12] it was 48%. Further, the residual activity in assay [13] worked out at 9%.
For `COc1cc2nccc(Oc3ccc(NC(=O)Nc4cc(C)on4)c(Cl)c3)c2cc1OC`, the residual activity in [4] is 67%; in [14] it was 99%; in assay [15], 62%; in [16] it was 20%; in assay [1], 80%; in assay [6], 71%. The residual activity was 21% in assay [7]; 49% in [2]; 21% in [8]; 66% in assay [10]; 61% in assay [11]; 61% in assay [13]. In addition, the residual activity in [17] came to 102%.
For the compound `CCCCc1c(-c2ccc(O)cc2)[nH]c2nccnc12`, the residual activity in assay [14] is 74%; in [18], 38%; in [5], 76%; in assay [1], 72%; in [6] it was 97%; in assay [7] it was 86%. Besides, the residual activity came out at 87% in [2]; 73% in assay [8]; 100% in assay [10]; 83% in assay [11]; 16% in assay [12]; 15% in [13].
As for `CCN(CC)CCNC(=O)c1c(C)[nH]c(/C=C2\C(=O)Nc3ccc(Cl)cc32)c1C`, the residual activity in [14] is 14%; in assay [18], 3%; in [15], 21%; in assay [16], 8%; in assay [5] it was 8%; in [1], 3%. Moreover, the residual activity in assay [6] came to 9%; in [7] it was 2%; in assay [2], 66%; in [8] it was 46%; in assay [3], 81%; in assay [10], 9%. Moreover, the values for the residual activity in assay [11], in assay [12] and in [13] were 3%, 24% and 4%, respectively.
Consider `O=C1NC(=O)C(c2cn(CCCn3ccnc3)c3ccccc23)=C1Nc1ccccc1`, for which the residual activity turned out to be 77% in [14]; 51% in assay [18]; 104% in [15]; 39% in assay [16]; 47% in assay [7]; 102% in [9]. Further, the residual activity in assay [3] came to 121%; in [10], 53%; in assay [11] it was 23%; in [12] it was 16%; in assay [13], 5%.
For `COc1cc2c(cc1OC)-c1n[nH]c(Nc3cccc(F)c3)c1C2`, the residual activity stood at 99% in assay [4]; 73% in assay [14]; 48% in assay [18]; 108% in assay [15]; 47% in assay [5]; 11% in assay [1]. In addition, the residual activity in assay [6] came to 74%; in [7] it was 42%; in [9], 109%; in assay [3] it was 131%; in assay [10], 73%; in assay [11] it was 60%. Besides, the figures for the residual activity in assay [19] and in [17] were 116% and 129%, respectively.
For `COc1ccc(Cl)cc1NC(=O)Nc1cc(C)nc2ccccc12`, the residual activity in [14] was 86%; in [18], 77%; in assay [15], 75%; in assay [16], 86%; in [5], 88%; in [1] it was 89%. For the same compound, the residual activity in [9] stood at 87%; in assay [3] it was 99%; in assay [10] it was 83%; in assay [11], 71%; in assay [12], 91%; in assay [13] it was 100%.
Take `CN([C@@H](Cc1ccc(OS(=O)(=O)c2cccc3cnccc23)cc1)C(=O)N1CCN(c2ccccc2)CC1)S(=O)(=O)c1cccc2cnccc12`: the residual activity amounted to 78% in [4]; 99% in [14]; 98% in [18]; 124% in [8]; 100% in assay [10]; 72% in assay [11].
For `c1ccc(-c2cnc(Nc3ccc(OCCN4CCCC4)cc3)s2)cc1`, the residual activity amounted to 104% in assay [4]; 113% in assay [15]; 64% in [5]; 20% in assay [1]; 61% in assay [6]; 12% in [7]. Further, the residual activity in [2] came to 77%; in assay [8], 72%; in assay [10], 76%; in [11], 58%; in assay [12], 74%; in [13], 22%. The residual activity in [19] was 107%; in [17] it was 106%.
For `Nc1ncnc2c1cnn2-c1ccccc1`, the residual activity came to 92% in assay [4]; 89% in assay [14]; 88% in assay [18]; 79% in assay [16]; 95% in assay [5]; 73% in assay [1]. Further, the residual activity in assay [7] was 99%; in [2], 79%; in assay [8], 91%; in [9] it was 97%; in [3] it was 94%; in assay [10], 86%. In addition, the residual activity was 84% in [11], 83% in assay [12] and 57% in assay [13].
Take `COc1ccc(CNC(=O)Nc2ncc([N+](=O)[O-])s2)cc1`: the residual activity in assay [18] is 76%; in assay [11], 76%; in [19], 118%; in assay [17], 104%.
For `O=C1Nc2ccccc2/C1=C\c1c(Cl)[nH]c2ccccc12`, the residual activity in [4] worked out at 85%; in assay [18], 74%; in [5], 77%; in [1] it was 30%; in [3], 77%; in [11], 11%. Moreover, in assay [13], the residual activity amounted to 62%.
With `O=C(Nc1ccc(Cl)cc1)c1ccccc1NCc1ccncc1`, the residual activity was 75% in assay [5] and 99% in assay [12].
Consider `O=c1c(-c2ccc(F)cc2)c(-c2ccncc2)[nH]n1-c1ccc(Cl)cc1`, for which the residual activity in assay [16] was found to be 102%; in assay [7], 55%; in assay [2] it was 74%; in assay [8] it was 0%; in assay [9] it was 77%; in [3], 22%. Further, in [19], the residual activity amounted to 119%.
Regarding `COc1ccc(COc2ccc(Cc3cnc(N)nc3N)cc2OC)cc1`, the residual activity in assay [18] is 71%; in [2], 78%; in assay [8], 80%; in assay [9], 113%; in [3] it was 80%.
As for `O=S(=O)(NCCNC/C=C/c1ccc(Br)cc1)c1cccc2cnccc12`, the residual activity stood at 76% in assay [14]; 37% in assay [18]; 45% in assay [5]; 9% in [1]; 75% in [7]; 69% in assay [8]. In addition, the results for the residual activity in assay [11] and in assay [13] were 63% and 74%, respectively.
Regarding `N#Cc1c(NC(=O)c2cccc3ccccc23)sc2c1CCCC2`, the residual activity came out at 88% in assay [4]; 100% in [14]; 92% in assay [18]; 87% in assay [5]; 91% in [1]; 95% in [6]. The residual activity was 93% in assay [7]; 93% in assay [2]; 85% in [8]; 88% in assay [9]; 82% in [3]; 83% in assay [11]. Moreover, the residual activity in [12] was 96%; in assay [13], 95%.
